Laboratory results from PubChem BioAssay (NCATS).
Several values for one entry are separate records, joined by “and”; a condition that tells them apart may be missing. Identical values can stand only once. Inconclusive results are not listed. Activity calls are given as the source filed them. Calls follow the shape of the dose curve; as a rule, active = well fitted inhibition curve with a large enough effect; inconclusive = small, poorly fitted or top-dose-only effect; inactive = flat fitted curve, though single readings scatter.
% is scaled to controls: 0 for no effect and ±100 for the full control effect.

These compounds were tested on CRL-7250 (assay: Cytotoxic Profiling of Annotated Libraries Using Quantitative High-Throughput Screening (AID 1296008; also: nearly all actives have a fitted effect of over 60% in size)). Details: Five cell lines viability, CellTiter-Glo ATP luminescence, 48-72 h; max response: stronger effect = lower value.
How it was run: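 Compounds were pin-transferred onto cells and incubated 48 or 72 hr at 37 degree Celsius, 95% humidity. CellTiter-Glo was added, plates sat 10 min at room temperature, then ATP-coupled luminescence was imaged as the viability read-out.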
For CC(/C=C/C1(O)C2(C)COC1(C)CC(=O)C2)O[C@@H]1O[C@H](CO)[C@@H](O)[C@H](O)[C@H]1O (stereo partly specified), the max response was -2.92% (inactive).
In the case of CN(C)c1cccc(-c2c3c(=O)n(-c4ccccc4Cl)[nH]c3cc(=O)n2C)c1, the max response was 3.76% (inactive).
For C=C1CCC(OC(C)=O)C2(C)CC3(O)OC(=O)C(C)=C3CC12 (stereo unspecified), the max response was -6.35% (inactive).
For COc1cc(/C=C/C(=O)O[C@H]2[C@H](O)[C@@H](CO)O[C@@]2(CO)O[C@H]2O[C@H](COC(=O)c3ccc(O)cc3)[C@@H](O)[C@H](O)[C@H]2O)cc(OC)c1OC, the outcome was “inactive”.
In the case of CN1C(=O)c2ccccc2NC(=O)[C@]12O[C@@H]2c1cccc(O)c1, the max response was -2% (inactive).
With CC1=CCC2C(C)(CO)CCCC2(C)C1CC12OC1C(O)C(CO)=CC2O (stereo unspecified) the max response was 4.27% (inactive).
For NS(=O)(=O)NCCNc1nonc1C(=Nc1ccc(F)c(Br)c1)NO, the max response was 3.38% (inactive) and -8.95% (inactive).
CC[C@H]1OC(=O)[C@H](C)[C@@H](OC2C[C@@](C)(OC)[C@@H](O)[C@H](C)O2)[C@H](C)[C@@H](OC2O[C@H](C)C[C@H](NC)[C@H]2O)[C@](C)(O)C[C@@H](C)CN(C)[C@H](C)[C@@H](O)[C@]1(C)O (stereo partly specified) was tested, and the outcome was “inactive”.
In the case of CC(=O)O[C@H]1[C@H](C)[C@@H](O)[C@H]2[C@@H]1C=C(C(=O)O)[C@H]1C[C@@H]3[C@H]([C@H]21)[C@H]1C(=O)O[C@@H]2CC[C@@]3(C)O[C@]1(O)[C@@H]2C, the max response was -0.589% (inactive).
COc1cccc(-n2nc(C(=O)O)cc2-c2ccc(C3CCCCC3)c(Cl)c2)c1 was tested, and the outcome was “inactive”.
With C/C=C1\[C@H](O[C@@H]2O[C@H](CO)[C@@H](O)[C@H](O)[C@H]2O)OC=C(C(=O)OC)[C@H]1CC(=O)OC the outcome was “inactive”.
